{
  "source": "the supplement of paper PMC11634586",
  "note": "Structures can show the parent of a compound that is named as a salt. Unmarked numbers belong to inactive results.",
  "data": [
    {"system": "NCI-H1688", "experiment": "inhibition of cell viability relative to untreated control (fraction); higher = stronger growth inhibition, active = 0.5 or more", "conditions": "30 µM; 24 h", "procedure": "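Natural product library (TargetMol, 640 compounds) screened on NCI-H1688 SCLC cells at 30 µM for 24 h; viability by CCK-8 absorbance at 450 nm, normalised to untreated control and expressed as inhibition rate (fraction). Compounds with >50% reduction in viability were selected as hits.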", "values": [
      {"smiles": "C[C@H](CCC(=O)NCCS(=O)(=O)O)[C@H]1CC[C@H]2[C@@H]3[C@@H](O)C[C@@H]4C[C@H](O)CC[C@]4(C)[C@H]3CC[C@]12C", "note": "[Tauroursodeoxycholic Acid]", "inhibition of cell viability": 0.00688},
      {"smiles": "COc1cc(OC)c2ccc(=O)oc2c1", "note": "[Citropten]", "inhibition of cell viability": -0.00623},
      {"smiles": "C=CC[C@@H]1/C=C(\\C)C[C@H](C)C[C@H](OC)[C@H]2O[C@@](O)(C(=O)C(=O)N3CCCC[C@H]3C(=O)O[C@H](/C(C)=C/[C@@H]3CC[C@@H](O)[C@H](OC)C3)[C@H](C)[C@@H](O)CC1=O)[C@H](C)C[C@@H]2OC", "note": "[Tacrolimus (FK506)]", "inhibition of cell viability": 0.0216},
      {"smiles": "O=C(O)c1cc(=O)[nH]c(=O)[nH]1", "note": "[Orotic acid]", "inhibition of cell viability": -0.0262},
      {"smiles": "Nc1ncnc2c1ncn2C1CC(O)C(CO)O1", "note": "(stereo not given) [2'-Deoxyadenosine monohydrate]", "inhibition of cell viability": -0.0483},
      {"smiles": "COc1cc2c(cc1OC)-c1cc3ccc(OC)c(OC)c3c[n+]1CC2", "note": "[Palmatine chloride]", "inhibition of cell viability": 0.0401},
      {"smiles": "COc1ccc(C2CC(=O)c3c(O)cc(OC4OC(COC5OC(C)C(O)C(O)C5O)C(O)C(O)C4O)cc3O2)cc1OC", "note": "(stereo not given) [Methyl hesperidin]", "inhibition of cell viability": 0.00735},
      {"smiles": "C[C@@H]1CC[C@]2(C(=O)O[C@@H]3O[C@H](CO)[C@@H](O)[C@H](O)[C@H]3O)CC[C@]3(C)C(=CC[C@@H]4[C@@]5(C)CC[C@H](O)[C@@](C)(CO)[C@@H]5CC[C@]43C)[C@@H]2[C@]1(C)O", "note": "[Pedunculoside]", "inhibition of cell viability": 0.134},
      {"smiles": "OC[C@@H](O)[C@@H](O)[C@H](O)[C@@H](O)CO", "note": "[D-Sorbitol]", "inhibition of cell viability": -0.224},
      {"smiles": "CC(C)(O)CC[C@@H](O)[C@](C)(O)[C@H]1CC[C@@]2(O)C3=CC(=O)[C@@H]4C[C@@H](O)[C@@H](O)C[C@]4(C)[C@H]3CC[C@]12C", "note": "[Ecdysterone]", "inhibition of cell viability": -0.0294},
      {"smiles": "O=c1[nH]cnc2nc[nH]c12", "note": "[6-Hydroxypurine]", "inhibition of cell viability": -0.00202},
      {"smiles": "NCCC[C@H](N)C(=O)O", "note": "[L-Ornithine]", "inhibition of cell viability": -0.0432},
      {"smiles": "CC(C)[C@@H](C)/C=C/[C@@H](C)[C@H]1CC[C@H]2C3=CC=C4C[C@@H](O)CC[C@]4(C)[C@H]3CC[C@]12C", "note": "[Ergosterol]", "inhibition of cell viability": -0.172},
      {"smiles": "O=C(O)C1=CO[C@@H](O[C@@H]2O[C@H](CO)[C@@H](O)[C@H](O)[C@H]2O)[C@@H]2C(CO)=CC[C@H]12", "note": "[Geniposidic Acid]", "inhibition of cell viability": -0.0628},
      {"smiles": "c1ccc2c(Cc3c[nH]c4ccccc34)c[nH]c2c1", "note": "[3,3'-Diindolylmethane]", "inhibition of cell viability": 0.12},
      {"smiles": "CN[C@@H]1[C@@H](O[C@H]2O[C@H](CO)[C@@H](N)[C@H](O)[C@H]2O)OC2C[C@@H](N)[C@@H](O[C@H]3[C@H](O)[C@@H](O)[C@H](N)C[C@@H]3N)OC2[C@@H]1O", "note": "(stereo not given in full) [Apramycin sulfate]", "inhibition of cell viability": -0.0456},
      {"smiles": "C[C@@H]1[C@H](O)[C@@H](C)/C=C/C=C/C=C/C=C/C=C/C=C/C=C/[C@H](O[C@@H]2O[C@H](C)[C@@H](O)[C@H](N)[C@@H]2O)C[C@@H]2O[C@](O)(C[C@@H](O)C[C@@H](O)[C@H](O)CC[C@@H](O)C[C@@H](O)CC(=O)O[C@H]1C)C[C@H](O)[C@H]2C(=O)O", "note": "[Amphotericin B]", "inhibition of cell viability": 0.0269},
      {"smiles": "C=CCSC[C@H](N)C(=O)O", "note": "[S-allyl-L-cysteine]", "inhibition of cell viability": -0.0574},
      {"smiles": "O=c1c(-c2ccc(O)cc2)coc2cc(O[C@@H]3O[C@H](CO)[C@@H](O)[C@H](O)[C@H]3O)ccc12", "note": "[Daidzin]", "inhibition of cell viability": -0.0211},
      {"smiles": "O=C(/C=C/c1ccc(O)c2oc(-c3ccc(O)c(O)c3)cc12)O[C@H](Cc1ccc(O)c(O)c1)C(=O)O", "note": "[Salvianolic Acid C]", "inhibition of cell viability": 0.0822},
      {"smiles": "C=C(C)[C@H]1CC=C(C)CC1", "note": "[(R)-(+)-Limonene]", "inhibition of cell viability": 0.281},
      {"smiles": "O=C1O[C@H]([C@@H](O)CO)C(O)=C1O", "note": "[L(+)-Ascorbic acid]", "inhibition of cell viability": 0.195},
      {"smiles": "CC1=C(C/C=C(\\C)CCC[C@H](C)CCC[C@H](C)CCCC(C)C)C(=O)c2ccccc2C1=O", "note": "[Vitamin K1]", "inhibition of cell viability": -0.199},
      {"smiles": "OC[C@@H](O)[C@@H](O)[C@H](O)[C@H](O)CO", "note": "[D-Mannitol]", "inhibition of cell viability": -0.179},
      {"smiles": "C[C@@H]1O[C@@H](O[C@H]2[C@H](Oc3cc(O)c(C(=O)CCc4ccc(O)cc4)c(O)c3)O[C@H](CO)[C@@H](O)[C@@H]2O)[C@H](O)[C@H](O)[C@H]1O", "note": "[Naringin dihydrochalcone]", "inhibition of cell viability": -0.031},
      {"smiles": "COc1cc(/C=C/C(=O)CC(=O)/C=C/c2ccc(O)c(OC)c2)ccc1O", "note": "[Curcumin]", "inhibition of cell viability": 0.315},
      {"smiles": "C=C1C(=O)O[C@@H]2C[C@@]3(C)CCC[C@H](C)C3=C[C@H]12", "note": "[Helenine]", "inhibition of cell viability": "0.789 (active)"},
      {"smiles": "Cc1cc(O)c2c(c1)C(=O)c1cc(O)cc(O)c1C2=O", "note": "[Emodin]", "inhibition of cell viability": 0.493},
      {"smiles": "CNC[C@@H](O)c1ccc(O)c(O)c1", "note": "[L-Adrenaline]", "inhibition of cell viability": 0.0228},
      {"smiles": "COc1cc2c(cc1OC)[C@@H]1Cc3ccc(OC)c(OC)c3CN1CC2", "note": "[Tetrahydropalmatine]", "inhibition of cell viability": 0.242},
      {"smiles": "CC1(C)CC[C@]2(C(=O)O)CC[C@]3(C)C(=CC[C@@H]4[C@@]5(C)CCC(=O)C(C)(C)[C@@H]5CC[C@]43C)[C@@H]2C1", "note": "[Oleanonic Acid]", "inhibition of cell viability": 0.342},
      {"smiles": "O=c1cc[nH]c(=O)[nH]1", "note": "[Uracil]", "inhibition of cell viability": -0.231},
      {"smiles": "CN[C@@H](C)[C@H]1[C@H](O)C[C@@]2(C)[C@@H]3CC[C@H]4C(C)(C)[C@@H](NC)CC[C@@]45C[C@@]35CC[C@]12C", "note": "[Cyclovirobuxin D]", "inhibition of cell viability": -0.0295},
      {"smiles": "C[C@@H]1O[C@@H](Oc2c(-c3cc(O)c(O)c(O)c3)oc3cc(O)cc(O)c3c2=O)[C@H](O)[C@H](O)[C@H]1O", "note": "[Myricetrin]", "inhibition of cell viability": -0.141},
      {"smiles": "COc1ccc2cc1Oc1ccc(cc1)C[C@H]1c3cc(c(OC)cc3CCN1C)Oc1c(O)c(OC)cc3c1[C@H](C2)N(C)CC3", "note": "[(+)-Fangchinoline]", "inhibition of cell viability": "0.984 (active)"},
      {"smiles": "Oc1ccc(/C=C/c2cc(O)cc(O)c2)cc1", "note": "[Resveratrol]", "inhibition of cell viability": 0.49},
      {"smiles": "Cc1ncc(C[n+]2csc(CCO)c2C)c(N)n1", "note": "[Thiamine hydrochloride]", "inhibition of cell viability": -0.123},
      {"smiles": "CC1CCC2(O)C(C)(C)C3CCC2(C)C1C3", "note": "(stereo not given) [Patchouli alcohol]", "inhibition of cell viability": 0.0152},
      {"smiles": "C[C@H](CCC(=O)O)[C@H]1CC[C@H]2[C@@H]3[C@H](O)C[C@@H]4C[C@H](O)CC[C@]4(C)[C@H]3CC[C@]12C", "note": "[Chenodeoxycholic acid]", "inhibition of cell viability": 0.152},
      {"smiles": "OCc1ccc(O[C@@H]2O[C@H](CO)[C@@H](O)[C@H](O)[C@H]2O)cc1", "note": "[Gastrodin]", "inhibition of cell viability": -0.283}
    ]}
  ]
}
